This is part of a sample that, as a whole, favours compounds with a hit. Of some 83,000 tested, about 20% had one in any assay.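 96-well plates, one dose, 48 hours. Percent growth reported; active if below 10.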 A number with no mark means an inactive call. The source made the active and inactive calls.
Key:
Test in all cases: NCI-60 one-dose screen, 48 h (100 = growth as untreated, 0 = no growth, -100 = all killed)
Settings in all cases: 10 µM unless noted
NCI-H23 lung = system: NCI-H23 lung
NCI-H226 lung = system: NCI-H226 lung
NCI-H322M lung = system: NCI-H322M lung
HOP-62 NSCLC = system: HOP-62 NSCLC
NCI-H460 lung = system: NCI-H460 lung
HOP-92 NSCLC = system: HOP-92 NSCLC
NCI-H522 lung = system: NCI-H522 lung
A549/ATCC NSCLC = system: A549/ATCC NSCLC
786-0 renal = system: 786-0 renal
COLO 205 colon = system: COLO 205 colon
DU-145 prostate = system: DU-145 prostate
K-562 leukemia = system: K-562 leukemia
MALME-3M melanoma = system: MALME-3M melanoma
MDA-MB-231 breast = system: MDA-MB-231 breast
RXF 393 renal = system: RXF 393 renal
SF-268 CNS = system: SF-268 CNS
SF-295 CNS = system: SF-295 CNS
SF-539 CNS = system: SF-539 CNS
UACC-257 melanoma = system: UACC-257 melanoma
M14 melanoma = system: M14 melanoma

SMILES | growth (NCI-H23 lung) | growth (NCI-H226 lung) | growth (NCI-H322M lung) | growth (HOP-62 NSCLC) | growth (NCI-H460 lung) | growth (HOP-92 NSCLC) | growth (NCI-H522 lung) | growth (A549/ATCC NSCLC) | growth (786-0 renal) | growth (COLO 205 colon) | growth (DU-145 prostate) | growth (K-562 leukemia) | growth (MALME-3M melanoma) | growth (MDA-MB-231 breast) | growth (RXF 393 renal) | growth (SF-268 CNS) | growth (SF-295 CNS) | growth (SF-539 CNS) | growth (UACC-257 melanoma) | growth (M14 melanoma)
N#C/C(=C\c1ccc(F)cc1)n1nc2cccc(F)c2n1 | 56.7% | 97.6% | 76.2% | 76.3% | 39.2% | 6.85% (active) | 8.28% (active) | 78.7% | 67.3% | 67.1% | 37.6% | 13.3% | 52.9% | 49% | 12.8% | 71.4% | 76.1% | 7.78% (active) | 61% | 25.8%
CC1=C(SCCC(=O)OC(C[Se]C2=C(C)C(=O)c3ccccc3C2=O)C(=O)NC(C)(C)C)C(=O)c2ccccc2C1=O (stereo not given) | -42.7% (active) | -63.3% (active) | -79.8% (active) | -65.4% (active) | -59% (active) | -66.6% (active) | -48.2% (active) | -40% (active) | -86.1% (active) | -86.4% (active) | -99% (active) | 7.31% (active) | -74.9% (active) | -58% (active) | -89.1% (active) | -96.2% (active) | -30.9% (active) | -99.8% (active) | -88.1% (active) | -84.1% (active)
Cc1cccc2c3c(sc12)C(c1ccc(F)cc1)C(C#N)=C(N)O3 (stereo not given) | 21.3% | 26.1% | 46.4% | 33.2% | 3.07% (active) | 68.4% | 13.6% | 22.1% | 16.7% | -37.3% (active) | 7.98% (active) | 8.65% (active) | 73.8% | 26.9% | 38.7% | 27.8% | 5.18% (active) | -15.3% (active) | 68.2% | 10.4%
COc1cc(/C=C/C(=O)/C=C/c2cc(OC)c3c(c2OC)OCO3)c(OC)c2c1OCO2 | 33.2% | 73.9% | 56.8% | 72.8% | 23.5% | 74.1% | -15.5% (active) | 55.1% | 29% | 13.3% | 28.3% | 12.4% | 46.7% | 46% | 16.6% | 48.7% | 89.7% | 29.4% | 54.1% | 31.7%
COc1cc(CCC[P+](c2ccccc2)(c2ccccc2)c2ccccc2)c(OC)c2c1OCO2 | 19.3% | 55.3% | 85.3% | 18.9% | 31.8% | 11.3% | 6.02% (active) | 43.7% | 31.2% | -35.6% (active) | 28.5% | 14.4% | 3.07% (active) | -0.787% (active) | 64.3% | 13% | 66.9% | 46.9% | 5.75% (active) | 17.4%
O=C1/C(=C/c2ccccc2[N+](=O)[O-])Oc2ccc(O)c(O)c21 | 33.5% | 83.3% | 81% | 71.3% | 60.6% | 76.6% | -18% (active) | 72.3% | 47.2% | 57.7% | 32.5% | 17.2% | 45% | 45.6% | 5.8% (active) | 60.4% | 85.2% | 29% | 49.3% | 54.9%
CCOC(=O)c1cn2ncnc(Oc3ccc(NC(=O)NCCN(C)C)c(Cl)c3)c2c1C | 75.5% | 93.2% | 90.5% | 95.3% | 103% | 44.8% | 87.9% | 92.4% | 76.1% | 55.9% | 86.8% | 4.33% (active) | 58.9% | 65.2% | 55.6% | 65.1% | 94.6% | 71.5% | -4.6% (active) | -40.6% (active)
CCCCCCNC(=O)Oc1ccc(/C(=C(\C)c2ccc(OC)cc2)c2ccc(OCCN3CCCCC3)cc2)cc1 | 64.6% | 95.6% | 90.3% | 72% | 52.7% | 67.6% | 72.7% | 61.7% | 41.7% | 16.3% | 79.7% | 6.45% (active) | 34.8% | 73.6% | 47.2% | 71.8% | 33.3% | 27.1% | -1.88% (active) | -37% (active)
CCOC(=O)c1cn2ncnc(Oc3ccc(NC(=O)NCCN4CCN(C)CC4)c(Cl)c3)c2c1C | 67.8% | 82.3% | 93% | 87.9% | 99.4% | 31.6% | 66.6% | 88.6% | 81.8% | 76.8% | 81.2% | 10.9% | 28.3% | 72% | 35.8% | 81.4% | 94.8% | 78.5% | -15.9% (active) | -23.7% (active)
COC(=O)c1ccc2[nH]c(O)c(C(=Nc3ccc(N(C)C(=O)CN4CCN(C)CC4)cc3)c3ccccc3)c2c1 | 31.1% | 19% | 76.8% | 26.1% | 24.9% | 59.7% | 50.3% | 39.4% | 1.61% (active) | 11.4% | 21.5% | 9.67% (active) | -6.01% (active) | 22.6% | -39.3% (active) | 27.7% | 27.3% | -25.5% (active) | 35.4% | 11.2%
CC(C)OC(=O)Nc1ccc(-c2nc(-c3cccc(OCCN4CCOCC4)c3)c(-c3ccnc(Br)c3)[nH]2)cc1 | 33% | 55.3% | 46.5% | 28.4% | 30% | 29.8% | 49.9% | 40% | -33% (active) | -5.63% (active) | 63.8% | 0.869% (active) | -5.36% (active) | 39.3% | -42.9% (active) | 52.2% | -65.2% (active) | -0.0542% (active) | 33.5% | 30.5%
COc1ccc2cc(C(C)C(=O)Nc3ccc(-c4n[nH]c(=S)n4C4CCCCC4)cc3)ccc2c1 (stereo not given) | 90.2% | 95.3% | 114% | 84.3% | 43.2% | 43.4% | 64.8% | 41.2% | 78.4% | 75.5% | 89.1% | 63.9% | 124% | 75.9% | 91.1% | 65.5% | 60.7% | 83.8% | 76.7% | 63.2%
COc1cc(Nc2cn[nH]c2-c2ccc(Cl)cc2)cc(OC)c1OC | 6.84% (active) | 65.2% | 79.7% | 36.7% | 33.2% | 50.7% | 21.7% | 51% | 53.5% | 37.6% | 108% | 36.4% | 38.1% | 49.4% | 51.5% | 77% | 66.4% | 43.4% | 71.3% | 8.84% (active)
Cc1ccc(-c2nc(SCC(=O)Nc3nc(-c4ccc(Cl)cc4)cs3)[nH]c(=O)c2C#N)cc1 | 95.1% | 89.5% | 101% | 94% | 105% | -13.3% (active) | 77.5% | 86.7% | 93.2% | 117% | 103% | 97.1% | 109% | 110% | 114% | 98.1% | 101% | 117% | 88% | 91.7%
CCN(CC)Cc1cc(Nc2c3ccc(Cl)cc3nc3ccc(OC)cc23)ccc1O | 65.7% | 86% | 62.5% | 80.5% | 34.9% | 60.5% | 39% | 52.4% | 47.3% | 5.97% (active) | 62.6% | 3.14% (active) | 112% | 45.7% | -12.6% (active) | 43.9% | 72.5% | 58.7% | -39.4% (active) | -67.5% (active)

Source: PubChem BioAssay (NCI)
